# Laboratory results reported in PubChem BioAssay (EPA / NIEHS).
# Some compounds were tested as several samples or in several runs, with calls that do not always agree. Activity calls are given as the source filed them. The calls were made as follows: active = hit-call score of the fitted dose curve at least 0.9, where 1 is the maximum; inactive = score below 0.9.
# Read-out: Tissue Factor, F3 (gene 2152)
# Assay: BSK_LPS_TissueFactor: BioMAP Diversity Plus: LPS Assay for Tissue Factor Biomarker Activity (AID 2283084)
# Conditions: primary human HUVEC with PBMC; actives raise or lower the signal
# Experimental: BSK_LPS is a cell-based, multiplexed-readout assay that uses umbilical vein endothelium and peripheral blood mononuclear cells, a human vascular primary cell co-culture, with measurements taken at 24 hours after chemical dosing in a 96-well plate.BSK_LPS_TissueFactor is an assay component measured in the BSK_LPS assay. It measures CD142 Tissue Factor antibody related to regulation of gene expression using ELISA technology.Data from the assay component BSK_LPS_TissueFactor was analyzed into 1 assay endpoint. This assay endpoint, BSK_LPS_TissueFactor, was analyzed with bidirectional fitting relative to DMSO as the negative control and baseline of activity. Using a type of binding reporter, gain or loss-of-signal activity can be used to understand changes in the signaling as they relate to the gene F3. Furthermore, this assay endpoint can be referred to as a primary readout, because this assay has produced multiple assay endpoints where this one serves a signaling function. To generalize the intended target to other relatable targets, this assay endpoint is annotated to the cytokine intended target family, where the subfamily is coagulation factor.
# The levels of cell surface (or secreted, indicated by the prefix "s") biomarker endpoints were measured by ELISA. Overt cytotoxicity to cells in confluent adherent cultures (all systems other than the BT system) was assessed by measuring total protein levels using sulforhodamine B (SRB) staining in parallel cultures at the time of biomarker measurements, indicated as SRB endpoints. For proliferation assays for adherent cell types, individual cell types are cultured at sub-confluence and relative cell numbers quantified by SRB staining at time points optimized for each system (48 h: 3C and CASM3C systems; 72 h: BT and HDF3CGF systems; 96 h: SAg system). SRB was performed by staining cells with 0.1% SRB after fixation with 10% TCA and reading wells at 560 nm.Viability and proliferation of PBMC (T cells) was quantified by Alamar Blue reduction for the SAg and BT systems. For PBMC viability (referred to as PBMC Cytotoxicity within the assay endpoint names), cells were plated (75,000/well in a 96-well plate) and then chemical samples added for 1 h before addition of activators, SEB and TSST-1 (20 ng/mL final concentration each). Cells were incubated for 90 h. Then, Alamar Blue (20 uL/well) (Invitrogen, Cat DAL1100) was added for 6 h, and the plates were read with a fluorescence microplate reader at 546/580 nm (excitation/emission). For PBMC proliferation, cells were plated and activated as above but incubated for only 16 h prior to addition of Alamar Blue. Plates were read after 6 h.
Structure (SMILES),outcome,AC50
CCOC(=O)C=Cc1ccccc1,inactive,–
CC(=O)c1ccc(C)cc1,inactive,–
COc1ccccc1NC(=O)CC(C)=O,inactive,–
CCCO[Si](OCCC)(OCCC)OCCC,inactive,–
O=C1OC2(c3ccc(O)cc3Oc3cc(O)ccc32)c2ccccc21,inactive,–
CC(=O)OC(C)(C)C1CC=C(C)CC1 (stereo not given),inactive,–
C#C[C@]1(O)CC[C@H]2[C@@H]3CCc4cc(O)ccc4[C@H]3CC[C@@]21C,inactive,–
C[C@]12CC[C@@H]3c4ccc(O)cc4CC[C@H]3[C@@H]1CC[C@@H]2O,inactive,–
C=C(C)C(N)=O,inactive,–
Nc1ccc(N)c([N+](=O)[O-])c1,inactive,–
c1ccc(Sc2ccccc2)cc1,–,37 µM (active)
NC(=O)c1c(Cl)cccc1Cl,inactive,–
OCCN1CCOCC1,inactive,–
c1ccc2c(c1)-c1ccc3ccc4cccc5cc-2c1c3c45,–,0.0082 µM (active)
O=S1(=O)CC(Cl)(Cl)C(Cl)(Cl)C1,–,0.538 µM (active)
CCCCOCCOCCO,inactive,–
CCn1cc(C(=O)O)c(=O)c2ccc(C)nc21,inactive,–
CC(C)(C)c1cccc(O)c1,inactive,–
O=C(O)C(F)(F)C(F)(F)C(F)(F)C(F)(F)C(F)(F)C(F)(F)C(F)(F)C(F)F,inactive,–
CC(C)CCCC(C)(C)O,inactive,–

Structure (SMILES),outcome,AC50
O=C(O)C(F)(F)OC(F)(F)C(F)(F)OC(F)(F)C(F)(F)C(F)(F)C(F)(F)F,inactive,–
c1ccc(OCCOc2ccccc2)cc1,inactive,5.17 µM (active)
CC=CC(=O)C1=C(C)C=CCC1(C)C,inactive,–
C=C(F)C(=O)OC(C(F)(F)F)C(F)(F)F,inactive,–
CCCCCCCCCCCCS,inactive,–
CC1=CC(C)C(C=O)C(C)C1 (stereo not given) (tested in a mixture with another compound),inactive,–
C=CC(=O)OCC(CO)(COC(=O)C=C)COC(=O)C=C,–,0.576 µM (active)
C=C(C)C(=O)OCCC(F)(F)C(F)(F)C(F)(F)C(F)(F)C(F)(F)C(F)(F)C(F)(F)C(F)(F)F,inactive,–
COC(=O)c1ccc(C(=O)OC)cc1,inactive,–
CCC(=O)OCC=Cc1ccccc1,inactive,–
CC(=O)CCC=C(C)CCC=C(C)C,inactive,–
CCCCN(CCO)CCO,inactive,–
CCCCCCCC1CCCC1=O (stereo not given),inactive,–
CC(=O)OCC=C(C)CCC=C(C)CCC=C(C)C,inactive,–
CC1(C)[C@H](C=C(Cl)Cl)[C@H]1C(=O)OCc1cccc(Oc2ccccc2)c1,inactive,–
C=C1CC/C=C(\C)CC[C@@H]2[C@@H]1CC2(C)C,–,5.05 µM (active)
OCC(F)(OC(F)(F)C(F)(OC(F)(F)C(F)(F)C(F)(F)F)C(F)(F)F)C(F)(F)F (stereo not given),inactive,–
O=C(c1ccc(OCCN2CCCCC2)cc1)c1c(-c2ccc(O)cc2)sc2cc(O)ccc12,–,35.9 µM (active)
CCOC(=O)CCCCCCCCC(=O)OCC,inactive,–
